The panel holds about 79,000 compounds, 15% with a hit somewhere; the sample as a whole holds those more often. Active and inactive are the calls of the source. Cut-off read from the data, not from the text of the source: active = growth inhibition above about 70%; inactive = the rest.
Columns and labels:
[1] = NCI Yeast Anticancer Drug Screen. Data for the mec2-1 strain (AID 157); conditions: S. cerevisiae mec2-1 strain, at 100.0 µM, stronger effect = higher value
Outline: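 Test agents were screened against the mec2-1 yeast strain, with defined DNA repair or cell cycle alteration. Growth was scored as inhibition against vehicle-only controls.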

[2] = NCI Yeast Anticancer Drug Screen. Data for the sgs1 mgt1 strain (AID 161);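 note: 0% = growth of cultures given vehicle only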; conditions: S. cerevisiae sgs1 mgt1 strain, stronger effect = higher value
Outline: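 Read-out: growth inhibition vs vehicle controls. Cells: mutant yeast strain deficient in DNA damage repair.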

[3] = NCI Yeast Anticancer Drug Screen. Data for the CLN2oe strain (AID 163);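 note: 0% = growth of vehicle-only control cultures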; conditions: S. cerevisiae CLN2oe strain, stronger effect = higher value
Outline: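 Here, growth inhibition in a cell-cycle-altered yeast strain after compound exposure was quantified against vehicle control growth.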

[4] = NCI Yeast Anticancer Drug Screen. Data for the cln2 rad14 strain (AID 165);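 note: 0% = growth equal to vehicle treated cultures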; conditions: S. cerevisiae cln2 rad14 strain, stronger effect = higher value
Outline: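 Growth of compound-exposed yeast (cln2 rad14 genotype) measured and expressed as inhibition relative to vehicle.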

[5] = NCI Yeast Anticancer Drug Screen. Data for the bub3 strain (AID 167); conditions: S. cerevisiae bub3 mutant strain, stronger effect = higher value
Outline: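 Compounds were applied to a genetically altered yeast strain carrying a cell-cycle control defect. Growth inhibition was scored against vehicle-treated controls.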

[6] = NCI Yeast Anticancer Drug Screen. Data for the wt2 strain (AID 169);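 note: 0% = growth of vehicle-treated yeast cultures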; conditions: S. cerevisiae wt2 strain growth inhibition, stronger effect = higher value
Outline: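 Genetically defined yeast strains from a DNA-repair/cell-cycle panel were used. Compound-exposed yeast growth was measured, and the inhibition was calculated relative to vehicle treatment.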

[7] = NCI Yeast Anticancer Drug Screen. Data for the mlh1 strain (AID 171);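 note: 0% = growth of vehicle-treated control cultures of the same strain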; conditions: S. cerevisiae mlh1 strain growth inhibition, stronger effect = higher value
Outline: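 Here the genetically defined yeast mutant is grown with each compound, and the extent to which its growth falls below that of vehicle-exposed cells is reported.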

[8] = NCI Yeast Anticancer Drug Screen. Data for the sgs1 strain (AID 173);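 note: 0% = growth of vehicle-only control cultures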; conditions: S. cerevisiae sgs1 mutant, stronger effect = higher value
Outline: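 Relative growth inhibition, referenced to vehicle, was determined in a yeast strain with a defined alteration affecting DNA damage repair or cell cycle control after compound exposure.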

[9] = NCI Yeast Anticancer Drug Screen. Data for the mlh1 rad18 strain (AID 175); conditions: S. cerevisiae mlh1 rad18 strain growth inhibition, stronger effect = higher value
Outline: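 In this whole-cell yeast screen, a strain with altered DNA damage repair is challenged with compound, and its growth is measured against matched vehicle-treated controls.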

[10] = NCI Yeast Anticancer Drug Screen. Data for the rad18 strain (AID 177); conditions: S. cerevisiae rad18 mutant growth inhibition, stronger effect = higher value
Outline: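 Screen uses a yeast strain with a defined lesion in DNA damage repair; compound effect is read as loss of growth compared to untreated vehicle cultures.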

[11] = NCI Yeast Anticancer Drug Screen. Data for the wt1 strain (AID 149);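 note: 0% = growth of vehicle-treated wt1 cultures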; conditions: S. cerevisiae wt1 strain (SPY 50644) growth inhibition, stronger effect = higher value
Outline: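 Yeast wt1 strain exposed to compounds; growth inhibition measured relative to vehicle-treated controls.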

[12] = NCI Yeast Anticancer Drug Screen. Data for the rad50EPP+ strain (AID 151);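 note: 0% = growth of vehicle-treated control cultures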; conditions: S. cerevisiae rad50 mutant strain, stronger effect = higher value
Outline: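 One strain with a rad50 alteration (rad50EPP+) was compound-treated, its growth then compared to that of vehicle controls.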

[13] = NCI Yeast Anticancer Drug Screen. Data for the mgt1 strain (AID 153); conditions: S. cerevisiae mgt1 mutant growth inhibition, stronger effect = higher value
Outline: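 After exposure of the mgt1 yeast mutant to compound, growth was measured and reported as inhibition compared with vehicle controls.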

[14] = NCI Yeast Anticancer Drug Screen. Data for the rad50 strain (AID 155);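 note: 0% = growth of vehicle-only cultures of the same strain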; conditions: S. cerevisiae rad50 strain growth inhibition, stronger effect = higher value
Outline: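 Yeast carrying a defined DNA repair defect were exposed to test compounds, and growth was compared with vehicle-treated controls to give percent inhibition.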

[15] = NCI Yeast Anticancer Drug Screen. Data for the rad14 strain (AID 159);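 note: 0% = growth of vehicle-treated control cultures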; conditions: S. cerevisiae rad14 strain growth inhibition, stronger effect = higher value
Outline: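 Yeast cells carrying a defined DNA-repair defect were exposed to compounds, and growth inhibition was calculated relative to vehicle-treated control cultures.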

[16] = at 5.0 µM (retest, dose inferred, filed as 0.5)
[17] = at 50.0 µM (retest, dose inferred, filed as 5.0)

Measured: growth inhibition

Nc1c([N+](=O)[O-])cc2c3c(cccc13)CC2
active: [9]; at 50.0 µM 77.9% | [10]; at 3.7 µM 71% | [10]; at 11.0 µM 86% | [10]; at 33.0 µM 83% | [10]; at 100.0 µM 86%
inactive: [1] 29% | [2]; [16] 16% | [2]; [17] 54% | [2]; at 50.0 µM 52.5% | [3]; at 1.2 µM 8% | [3]; at 3.7 µM 14% | [3]; at 11.0 µM 17% | [3]; at 33.0 µM 20% | [3]; at 100.0 µM 26% | [4]; [16] -16% | [4]; [17] 20% | [4]; at 50.0 µM 21.5% | [5]; at 1.2 µM -4% | [5]; at 3.7 µM 0% | [5]; [16] -20% | [5]; at 11.0 µM 14% | [5]; at 33.0 µM 10% | [5]; [17] 17% | [5]; at 50.0 µM 21.4% | [5]; at 100.0 µM 11% | [6]; at 1.2 µM 3% | [6]; at 3.7 µM 10% | [6]; at 11.0 µM 18% | [6]; at 33.0 µM 25% | [6]; at 100.0 µM 55% | [7]; at 1.2 µM 5% | [7]; at 3.7 µM 14% | [7]; at 11.0 µM 20% | [7]; at 33.0 µM 28% | [7]; at 100.0 µM 53% | [8]; at 1.2 µM 8% | [8]; at 3.7 µM 20% | [8]; at 11.0 µM 33% | [8]; at 33.0 µM 45% | [8]; at 100.0 µM 65% | [9]; [16] 12% | [9]; [17] 65% | [10]; at 1.2 µM 24%

[O-]c1c2cc(-[n+]3c(-c4ccccc4)cc(-c4ccccc4)cc3-c3ccccc3)cc1COCCOCCOCCOCCOC2
active: [13]; at 100.0 µM 82% | [14]; at 100.0 µM 80% | [15]; at 100.0 µM 81% | [3]; at 100.0 µM 77% | [7]; at 100.0 µM 87% | [8]; at 100.0 µM 71% | [9]; [17] 70% | [9]; at 50.0 µM 72.2%
inactive: [11]; at 1.2 µM 3% | [11]; at 3.7 µM -6% | [11]; at 11.0 µM -6% | [11]; at 33.0 µM -7% | [11]; at 100.0 µM 35% | [12]; at 1.2 µM -1% | [12]; at 3.7 µM 0% | [12]; at 11.0 µM 5% | [12]; at 33.0 µM 31% | [12]; at 100.0 µM 66% | [13]; at 1.2 µM -7% | [13]; at 3.7 µM -2% | [13]; at 11.0 µM -13% | [13]; at 33.0 µM 10% | [14]; at 1.2 µM 1% | [14]; at 3.7 µM -2% | [14]; [16] -5% | [14]; at 11.0 µM 0% | [14]; at 33.0 µM 17% | [14]; [17] 35% | [14]; at 50.0 µM 59.1% | [15]; at 1.2 µM 1% | [15]; at 3.7 µM 1% | [15]; at 11.0 µM 1% | [15]; at 33.0 µM 9% | [2]; [16] -11% | [2]; [17] 20% | [2]; at 50.0 µM 31.6% | [3]; at 1.2 µM -6% | [3]; at 3.7 µM 1% | [3]; at 11.0 µM -3% | [3]; at 33.0 µM -6% | [4]; [16] -31% | [4]; [17] 12% | [4]; at 50.0 µM 17.1% | [5]; at 1.2 µM -4% | [5]; at 3.7 µM -6% | [5]; [16] -19% | [5]; at 11.0 µM -4% | [5]; at 33.0 µM -8% | [5]; [17] 10% | [5]; at 50.0 µM 21.7% | [5]; at 100.0 µM 30% | [7]; at 1.2 µM -1% | [7]; at 3.7 µM -1% | [7]; at 11.0 µM -2% | [7]; at 33.0 µM 12% | [8]; at 1.2 µM -4% | [8]; at 3.7 µM -2% | [8]; at 11.0 µM -1% | [8]; at 33.0 µM 18% | [9]; [16] 0%
